# In a collection of fitness landscapes (doi:10.1038/s41467-024-54723-y):
# The full ranking holds about 18,000 sequences; the median of “TetR repression strength (sort-seq, GFP reporter)” is about 0.23, and the highest 2% start at about 0.68. What follows is part of a selection rich in the highest values, with near analogues and random picks from the rest.
# Biological target: TetR (class B, Tn10) (UniProt P04483)
# Experiment: TetR repression strength (sort-seq, GFP reporter) (relative to tetO2 = 1); higher = stronger repression
# Details: E. coli
# Summary of the method: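 Repression strength is the top bin index plus one minus the read-weighted mean bin, relative to the unaltered operator's value. A low-copy library in E. coli SIG10-MAX randomized eight operator positions between a constitutive promoter and sfGFP, with TetR expressed constitutively; cells grew 5 h at 37 °C in LB with 50 µg/mL chloramphenicol and 10^6 were FACS-sorted into 13 bins that were each Illumina-sequenced. Three independent transformations were averaged, keeping only members with ≥30 reads in all replicates and CV ≤0.5.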
# TetR (class B, Tn10), sequence (P04483 whole entry): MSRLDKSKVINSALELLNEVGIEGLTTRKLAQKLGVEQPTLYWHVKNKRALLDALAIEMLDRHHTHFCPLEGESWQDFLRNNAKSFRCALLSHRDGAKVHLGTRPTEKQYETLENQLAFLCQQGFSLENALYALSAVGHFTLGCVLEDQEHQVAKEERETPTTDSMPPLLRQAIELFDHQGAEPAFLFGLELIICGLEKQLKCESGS
row,Sequence,TetR repression strength
1,TCCCTTTCAGTTTGGGAGA,0.925
2,TCCCAATCAGTAACGGAGA,0.802
3,TCCCGATCAGTGATGGAGA,0.482
4,TCCCGAGTAGTTATCGAGA,0.34
5,TCCCTGTGAGTTTGGGAGA,0.424
6,TCCCTGTAAGTATGGGAGA,0.174
7,TCCCAAGTAGTTGGTGAGA,0.774
8,TCCCGGAGAGTATGCGAGA,0.159
9,TCCCAATCAGTTAGGGAGA,0.146
10,TCCCGGCCAGTCTGCGAGA,0.967
11,TCCCGTTAAGTTTCTGAGA,0.302
12,TCCCTCACAGTGGTAGAGA,0.157
13,TCCCTAACAGTGAAAGAGA,0.575
14,TCCCTGTCAGTGATAGAGA,0.863
15,TCCCCAGGAGTCTAGGAGA,0.284
16,TCCCTCAGAGTAAAGGAGA,0.218
17,TCCCATATAGTTTAGGAGA,0.0773
18,TCCCCAAAAGTTTTGGAGA,0.276
19,TCCCTAAAAGTTTGAGAGA,0.334
20,TCCCCACAAGTATCCGAGA,0.296
21,TCCCATGAAGTAAGGGAGA,0.284
22,TCCCTTTAAGTAAGTGAGA,0.247
23,TCCCTATCAGTGCGTGAGA,0.546
24,TCCCCGTAAGTGCAGGAGA,0.21
25,TCCCGTGGAGTGTCCGAGA,0.821
26,TCCCGGTCAGTCCTCGAGA,0.15

row,Sequence,TetR repression strength
1,TCCCGCATAGTACCTGAGA,0.562
2,TCCCCGGGAGTGAGGGAGA,0.13
3,TCCCCCGAAGTTAAGGAGA,0.155
4,TCCCTTTAAGTTCACGAGA,0.199
5,TCCCTTAAAGTACACGAGA,0.377
6,TCCCTATCAGTAACTGAGA,0.474
7,TCCCTATTAGTGCTAGAGA,0.466
8,TCCCTCGAAGTGCGGGAGA,0.25
9,TCCCTATCAGTGAAGGAGA,0.51
10,TCCCTCTCAGTTACTGAGA,0.703
11,TCCCGAGCAGTGTGTGAGA,0.222
12,TCCCGGTCAGTGAAAGAGA,0.692
13,TCCCTACGAGTCCTCGAGA,1.14
14,TCCCCTCTAGTGTAAGAGA,0.155
15,TCCCTGCTAGTGGAGGAGA,1.14
16,TCCCGTTTAGTGGGTGAGA,0.306
17,TCCCCTATAGTGATAGAGA,0.982
18,TCCCACTGAGTTGGAGAGA,0.16
19,TCCCTCATAGTATGTGAGA,0.257
20,TCCCTGTAAGTCAGCGAGA,0.494
21,TCCCGTTGAGTCGGCGAGA,0.157
22,TCCCATGCAGTTGGGGAGA,0.216
23,TCCCTCGTAGTTCGTGAGA,0.105
24,TCCCGAGGAGTGCTCGAGA,0.126
25,TCCCTTTTAGTTATAGAGA,0.231
26,TCCCAAGTAGTCACGGAGA,0.295

row,Sequence,TetR repression strength
1,TCCCTTCTAGTTTTTGAGA,0.415
2,TCCCACTCAGTTATAGAGA,0.661
3,TCCCGAGTAGTAGGGGAGA,0.0701
4,TCCCTGGGAGTAAGGGAGA,0.28
5,TCCCTGTCAGTGGCAGAGA,0.545
6,TCCCGGTCAGTGACCGAGA,0.715
7,TCCCATACAGTTGAGGAGA,0.0487
8,TCCCTACCAGTGGAAGAGA,1.24
9,TCCCTGCTAGTGATCGAGA,0.745
10,TCCCCTAGAGTGCAAGAGA,0.552
11,TCCCACGGAGTCGCGGAGA,0.172
12,TCCCTTAAAGTCTAAGAGA,0.539
13,TCCCGTGAAGTCGCTGAGA,0.168
14,TCCCTTGCAGTTAACGAGA,0.104
15,TCCCTATAAGTTACTGAGA,0.711
16,TCCCTCTCAGTCAGAGAGA,0.423
17,TCCCTAGAAGTTACTGAGA,0.18
18,TCCCTATCAGTGAACGAGA,0.862
19,TCCCCACAAGTTCGGGAGA,0.0657
20,TCCCAGTCAGTGACAGAGA,0.416
21,TCCCGAGCAGTGATCGAGA,0.708
22,TCCCTTCAAGTTCTGGAGA,1.03
23,TCCCGAGCAGTAACTGAGA,0.149
24,TCCCTTTGAGTGCATGAGA,0.403
25,TCCCGGACAGTGTGTGAGA,0.2
26,TCCCGCTCAGTGCCAGAGA,0.801

row,Sequence,TetR repression strength
1,TCCCGTTCAGTAGGCGAGA,0.261
2,TCCCCATGAGTAATTGAGA,0.334
3,TCCCTTTCAGTGACCGAGA,0.946
4,TCCCCAATAGTAGTCGAGA,0.459
5,TCCCGAATAGTATCAGAGA,0.207
6,TCCCTAGTAGTACGCGAGA,0.0159
7,TCCCGTTAAGTGCCTGAGA,0.419
8,TCCCTCGTAGTGAGTGAGA,0.507
9,TCCCTGTGAGTTCGGGAGA,0.369
10,TCCCTTAAAGTATTAGAGA,0.252
11,TCCCGGGCAGTATTCGAGA,0.136
12,TCCCTGGAAGTGTTCGAGA,0.277
13,TCCCCGGAAGTTGCGGAGA,0.0399
14,TCCCGAGAAGTCCATGAGA,0.207
15,TCCCTTTGAGTCGCAGAGA,0.386
16,TCCCAGTAAGTGGGGGAGA,0.196
17,TCCCATCCAGTCAAGGAGA,0.595
18,TCCCTAACAGTGATTGAGA,0.745
19,TCCCTGTGAGTGCCGGAGA,0.164
20,TCCCCTATAGTGCTAGAGA,0.285
21,TCCCTGAAAGTATACGAGA,0.205
22,TCCCTTCCAGTATCAGAGA,0.0836
23,TCCCTGTCAGTGAGCGAGA,0.341
24,TCCCCAACAGTGTTGGAGA,0.292
25,TCCCTATCAGTCAATGAGA,0.625
26,TCCCGGTAAGTAGGAGAGA,0.229

row,Sequence,TetR repression strength
1,TCCCACACAGTCGGAGAGA,0.333
2,TCCCCATTAGTGGAGGAGA,0.275
3,TCCCAGTTAGTTCGGGAGA,0.0688
4,TCCCTATAAGTCGTAGAGA,0.503
5,TCCCCTCGAGTCTGAGAGA,0.89
6,TCCCATGGAGTTTTAGAGA,0.281
7,TCCCGAGCAGTGTGAGAGA,0.175
8,TCCCTTCTAGTTAAGGAGA,0.283
9,TCCCGGAAAGTTGTGGAGA,0.275
10,TCCCCCCGAGTCGACGAGA,0.239
11,TCCCTTCAAGTGTCAGAGA,0.303
12,TCCCGCTGAGTGATAGAGA,0.483
13,TCCCTAGCAGTGGTGGAGA,0.27
14,TCCCTCTAAGTGTCCGAGA,0.512
15,TCCCCATTAGTACGTGAGA,0.214
16,TCCCACGCAGTGGGGGAGA,0.188
17,TCCCTGGTAGTTAGTGAGA,0.141
18,TCCCGTCTAGTTTCCGAGA,0.169
19,TCCCAACAAGTGAGTGAGA,0.42
20,TCCCGTAAAGTTCATGAGA,1.21
21,TCCCTTTCAGTGATGGAGA,0.574
22,TCCCGGTAAGTGAAAGAGA,0.684
23,TCCCGACTAGTTAGTGAGA,0.25
24,TCCCTACTAGTAGTAGAGA,0.389
25,TCCCCGCAAGTTGTTGAGA,0.198
26,TCCCTAGTAGTTGCGGAGA,0.322

row,Sequence,TetR repression strength
1,TCCCGGGAAGTAGCTGAGA,0.647
2,TCCCGTTGAGTGTTTGAGA,0.13
3,TCCCGTGCAGTGCTTGAGA,0.207
4,TCCCGGATAGTGGGTGAGA,0.0875
5,TCCCAGCTAGTGAACGAGA,0.379
6,TCCCTTTGAGTTATCGAGA,0.384
7,TCCCAATGAGTTCGTGAGA,0
8,TCCCCCAGAGTCGACGAGA,0.84
9,TCCCCGGCAGTCTGCGAGA,0.266
10,TCCCGAGTAGTAACGGAGA,0.461
11,TCCCCTTCAGTTACTGAGA,0.28
12,TCCCAGCGAGTAGAAGAGA,0.334
13,TCCCGTTGAGTAGGGGAGA,0.0793
14,TCCCGTCTAGTCTTTGAGA,0.366
15,TCCCTGCTAGTGGTGGAGA,0.404
16,TCCCACCGAGTAGGCGAGA,0.166
17,TCCCTGTAAGTTGACGAGA,0.1
18,TCCCATGGAGTATGAGAGA,0.417
19,TCCCCGAAAGTGGCCGAGA,0.0544
20,TCCCAAGGAGTGGGTGAGA,0.185
21,TCCCGATCAGTTATAGAGA,0.579
22,TCCCTGTCAGTATAGGAGA,0.0605
23,TCCCATGGAGTACTGGAGA,0.0311
24,TCCCGGAGAGTGTATGAGA,0.188
25,TCCCAAGGAGTGATAGAGA,0.977
26,TCCCTTAAAGTGCGCGAGA,0.292

row,Sequence,TetR repression strength
1,TCCCTATCAGTGCTGGAGA,0.86
2,TCCCGCCGAGTCGAGGAGA,0.36
3,TCCCGGAGAGTATAAGAGA,0.289
4,TCCCGACTAGTTCGCGAGA,0.367
5,TCCCTATCAGTGGCGGAGA,0.715
6,TCCCTATCAGTGGCAGAGA,0.771
7,TCCCGTTCAGTGCTAGAGA,0.681
8,TCCCGTAAAGTGGTGGAGA,0.228
9,TCCCTTATAGTCTCGGAGA,0.214
10,TCCCTATGAGTTCCAGAGA,1.01
11,TCCCGTAGAGTCTCAGAGA,0.257
12,TCCCCAATAGTTAGGGAGA,0.699
13,TCCCGTCTAGTTAAGGAGA,0.811
14,TCCCTTTAAGTGCACGAGA,0.207
15,TCCCGGGCAGTCGTCGAGA,0.311
16,TCCCGGGTAGTCGGTGAGA,0.237
17,TCCCACATAGTCTTTGAGA,0.244
18,TCCCTTCAAGTGCCGGAGA,1.13
19,TCCCTATCAGTAATTGAGA,0.787
20,TCCCTATGAGTGTCAGAGA,0.238
21,TCCCGTTCAGTGACAGAGA,0.504
22,TCCCTTCCAGTTCTTGAGA,0.472
23,TCCCTATGAGTGATAGAGA,0.765
24,TCCCCGTCAGTTTGCGAGA,0.741
25,TCCCATGTAGTATGCGAGA,0.327
26,TCCCCAGGAGTATCGGAGA,0

row,Sequence,TetR repression strength
1,TCCCTAACAGTGGAAGAGA,0.299
2,TCCCGAGTAGTCCTCGAGA,0.207
3,TCCCGTGCAGTAACAGAGA,0
4,TCCCTAGTAGTGCTTGAGA,0.594
5,TCCCGCGGAGTGGTTGAGA,0.768
6,TCCCGTCAAGTGCCGGAGA,0.325
7,TCCCGGAGAGTTACAGAGA,0.245
8,TCCCTATAAGTAGGAGAGA,0.228
9,TCCCGGGCAGTACAAGAGA,1.05
10,TCCCTACAAGTGGAAGAGA,1.21
11,TCCCGCTCAGTGGTAGAGA,0.428
12,TCCCAGATAGTCGAAGAGA,0.115
13,TCCCAGTCAGTTGAAGAGA,0.858
14,TCCCTTTCAGTTTCGGAGA,0.422
15,TCCCCCCTAGTGGACGAGA,0.178
16,TCCCTTTGAGTGGACGAGA,0.246
17,TCCCACTCAGTGATAGAGA,0.701
18,TCCCTGGTAGTTAGAGAGA,0.821
19,TCCCTATCAGTGCCAGAGA,0.743
20,TCCCAGTGAGTCGTGGAGA,0.25
21,TCCCGTCAAGTGTCCGAGA,0.279
22,TCCCCTAGAGTGGTAGAGA,0.634
23,TCCCGGAGAGTCCTTGAGA,0.295
